In PubChem BioAssay AID1942 (Johns Hopkins Ion Channel Center, 2009):
In all, about 2,400 compounds went through this assay and about 580 (24%) were called active.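 How the source made its calls: active means activity change at or above the mean plus 3 SD of buffer wells without dofetilide, per plate; inactive means the rest.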 Only a sample is shown.

target: Potassium voltage-gated channel subfamily KQT member 2 (Rattus norvegicus) (UniProt O88943); assay: KCNQ2 potentiation in CHO cells – cell-based, FluxOR thallium flux, counter-screen for hERG block protector project, confirmation (AID 1942); conditions: FluxOR thallium flux fluorescence, at 10 µM, active compounds read high;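 further: normalized value minus buffer-control mean plus three SD of buffer wells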
Sequence (O88943 whole entry, looked up): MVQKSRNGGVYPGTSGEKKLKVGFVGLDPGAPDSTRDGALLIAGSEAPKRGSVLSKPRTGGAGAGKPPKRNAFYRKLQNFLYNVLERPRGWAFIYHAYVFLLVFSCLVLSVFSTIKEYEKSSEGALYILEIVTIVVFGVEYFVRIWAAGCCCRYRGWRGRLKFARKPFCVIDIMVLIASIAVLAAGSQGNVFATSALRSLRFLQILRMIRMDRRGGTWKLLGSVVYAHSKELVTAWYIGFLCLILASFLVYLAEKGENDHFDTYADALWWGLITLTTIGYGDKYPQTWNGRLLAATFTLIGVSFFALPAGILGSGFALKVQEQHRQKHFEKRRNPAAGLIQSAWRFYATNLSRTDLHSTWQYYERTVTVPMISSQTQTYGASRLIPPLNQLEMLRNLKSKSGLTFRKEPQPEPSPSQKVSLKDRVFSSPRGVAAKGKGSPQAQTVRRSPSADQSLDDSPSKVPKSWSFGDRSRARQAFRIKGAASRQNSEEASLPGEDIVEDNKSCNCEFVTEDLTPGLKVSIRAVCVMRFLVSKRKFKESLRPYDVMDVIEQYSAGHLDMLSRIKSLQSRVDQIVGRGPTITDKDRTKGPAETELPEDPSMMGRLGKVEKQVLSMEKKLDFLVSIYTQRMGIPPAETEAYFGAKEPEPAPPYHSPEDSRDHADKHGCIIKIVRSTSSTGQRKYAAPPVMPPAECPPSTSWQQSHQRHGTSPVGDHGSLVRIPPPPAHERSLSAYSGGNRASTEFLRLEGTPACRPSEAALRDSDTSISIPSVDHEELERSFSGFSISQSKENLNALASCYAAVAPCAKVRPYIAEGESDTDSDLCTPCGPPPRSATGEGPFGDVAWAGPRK

| Compound | activity change, less the hit threshold |
| --- | --- |
| CC1(OC(=O)C2CCCC2)C(=O)C=C2C=C(c3ccc(C#N)cc3)OC=C2C1=O (stereo not given) | -18.1% (inactive) |
| COc1cccc(C=NCC(C)N=Cc2cccc(OC)c2O)c1O (stereo not given) | -2.9% (inactive) |
| Cc1ccc(C(C)C)cc1OCCn1cncn1 | -20.3% (inactive) |
| Cc1ccc(C(C(=O)NC(C)(C)C)N(Cc2cccnc2)C(=O)C(=O)NC2CCCCC2)o1 (stereo not given) | -14.6% (inactive) |
| Cc1nnc(SCC2=C(C(=O)O)N3C(=O)C(NC(=O)Cn4nc(C(F)F)cc4C)C3SC2)s1 (stereo not given) | -16.5% (inactive) |
| CSc1nc(-c2ccco2)cc(C(F)(F)F)c1C#N | -9.1% (inactive) |
| COc1ccc(OC)c(NC(=O)C(=O)NNC(=O)c2cccs2)c1 | -6.1% (inactive) |
| C/C(CC(=O)Nc1ccccn1)=N\NC(=O)C(=O)Nc1cccc(Cl)c1C | 1.1% (active) |
| O=C(CCl)NCCN1C(=O)S/C(=C\c2cccnc2)C1=O | -19% (inactive) |
| COc1ccc(C(=O)CC(=O)C(=O)Nc2ccc(C)c(C)c2)cc1 | -11.4% (inactive) |
| CCn1c(O)c(N=NC2=NC(=O)CS2)c2cc(C)ccc21 | -10.5% (inactive) |
| CC(C)(C)NC(=O)C(=O)NNC(=O)c1ccc(C(C)(C)C)cc1 | 27.1% (active) |
| CCOC(=O)/C=C/c1ccc2c(c1)S(=O)(=O)N(c1cccc(OC)c1)[C@H]2CC(=O)OCC | -13.3% (inactive) |
| O=C(N/N=C/c1cccs1)C(=O)Nc1cccc(Cl)c1 | -12.5% (inactive) |
| COc1ccccc1C1C(C(=O)c2ccc(C)o2)=C(O)C(=O)N1c1cc(C)on1 (stereo not given) | -9.3% (inactive) |
| CCCCc1cc(=O)oc2c(C)c(OCC(=O)NCc3ccccn3)ccc12 | -13.4% (inactive) |
| O=C(Nc1ccc(Cl)cc1)Nn1cnnc1 | -22.2% (inactive) |
| NC(=O)C1CCN(C(=O)CC(c2ccccc2)c2ccccc2)CC1 | -24% (inactive) |
| Cc1ccc(/C=C/C(=O)c2ccccc(=O)c2O)cc1C | 28.9% (active) |
| CCOc1ccc2nc(N3C(=O)/C(=C/c4ccc(Cl)cc4)NC3=S)sc2c1 | -21.3% (inactive) |
| COCCn1cnc2c1c(=O)n(CC#N)c(=O)n2Cc1ccccc1 | -22% (inactive) |
| N#Cc1c2n(c3c(=O)n(Cc4ccc(Cl)cc4)cnc13)CCCC2 | -19.7% (inactive) |
| Cc1ccc(NC(=O)c2cc(-c3ccc4c(c3)OCO4)on2)cc1 | -8.6% (inactive) |
| COc1ccccc1C(=O)NNC(=O)C(=O)Nc1ccc(C)cc1 | 132% (active) |
| O=C(NC(=S)N1CCCc2ccccc21)c1ccccc1 | -7.9% (inactive) |

| Compound | activity change, less the hit threshold |
| --- | --- |
| COc1ccc(C)cc1NC(=O)Nc1ccc(C(=O)N2CCCC2)cc1 | -13.8% (inactive) |
| O=C(COc1ccc2ccccc2c1)Nc1ccc(Br)cc1C(=O)O | -9% (inactive) |
| C/C(=N\NC(=O)c1cc2ccccc2cc1O)c1ccc(C)o1 | 30.2% (active) |
| COc1cccc(CN(C)CC2CCCN(CCc3ccc(Cl)cc3)C2)c1OC (stereo not given) | -26.8% (inactive) |
| CCOC(=O)c1sc2ncnc(NCc3ccco3)c2c1C | 51.8% (active) |
| O=C(CSc1cccc[n+]1[O-])C12CC3CC(CC(C3)C1)C2 | -11.8% (inactive) |
| COc1ccc(/C=C/C(=O)NC(=S)NNC(=O)c2cccs2)cc1 | -21.3% (inactive) |
| CC1=[N+]([O-])C(C)(C)C(c2ccc(Br)cc2)=[N+]1[O-] | 7.3% (active) |
| Cc1ccc(-c2cc(-c3n[nH]c(=S)o3)c3ccccc3n2)cc1 | 37.2% (active) |
| CC(=O)Nc1ccc(NC(=O)CSc2ncc(C(=O)Nc3ccc(Cl)cc3)c(=O)n2C)cc1 | -4.1% (inactive) |
| CCCCOC(=O)c1ccc(NC(=S)NC(=O)c2c(Cl)cnn2C)cc1 | -10% (inactive) |
| O=c1c2cc(Br)ccc2nc(-c2cccc(Cl)c2)n1O | 111% (active) |
| CCc1nnc(NC(=O)c2cccc(S(=O)(=O)N3CCN(c4ccccc4)CC3)c2)s1 | -21.2% (inactive) |
| CCOc1ccc(C(=O)NC(=S)N(Cc2ccccc2)Cc2ccccc2)cc1 | -5.6% (inactive) |
| COc1ccc(-c2ccc3c(N)c(C(=O)c4ccc(OC)c(OC)c4)sc3n2)cc1 | -11.8% (inactive) |
| COC(=O)CCn1[nH]c(=O)c2ccccc2c1=O | -15.8% (inactive) |
| Cn1c(=S)[nH]c2scc(-c3cccs3)c2c1=O | 70.4% (active) |
| CN1C(=O)c2ccc(C(=O)NCc3ccccc3)cc2C1=O | -20.8% (inactive) |
| COc1ccc(C)cc1NC(=O)C(=O)NNC(=O)c1ccco1 | 73.2% (active) |
| CC1CCC(N2CCN(C(=O)c3ccccc3F)CC2)CC1 (stereo not given) | -9.6% (inactive) |
| C=C(C)CNC(=S)Nc1nc2c(cc1C(=O)OCC)CCCC2 | -9.5% (inactive) |
| C=CCN(CC=C)C(=S)NC(=O)c1ccc(-c2ccccc2)cc1 | 21% (active) |
| O=C(NC(=S)Nc1ccccc1N1CCCC1)c1ccc([N+](=O)[O-])cc1 | -8.4% (inactive) |
| CCOC(=O)Cc1nc2ccccc2o1 | -2.9% (inactive) |
| CCOC(=O)C1=NN(C(=O)c2ccc(OC)cc2)C(O)(c2ccc(Cl)cc2)C1 (stereo not given) | 71.1% (active) |

| Compound | activity change, less the hit threshold |
| --- | --- |
| Cc1ccc(NC(=O)C(=O)NNC(=O)c2ccccc2C)cc1Cl | 90.3% (active) |
| Cc1cccc(NC(=S)N/N=C2\CC(C)(C)Oc3ccc(O)cc32)c1 | -9.9% (inactive) |
| COc1ccc(NC(=O)CC23CC4CC(CC(C4)C2)C3)cn1 | 44.4% (active) |
| O=C(c1ccco1)N(c1ccccn1)c1ccccn1 | -21.4% (inactive) |
| CCN(CC)CCCN1C(=O)c2oc3ccccc3c(=O)c2C1c1cccs1 (stereo not given) | 12.9% (active) |
| CNC(=O)c1cc(C(=O)c2ccc(F)cc2C(F)(F)F)c[nH]1 | -11.8% (inactive) |
| COc1ccccc1NC1=C(NC(C)=O)C(=O)c2ccccc2C1=O | 14.4% (active) |
| Cc1ccc(-c2csc3nc[nH]c(=S)c23)cc1C | 2.5% (active) |
| CCCCOc1ccc(-c2c(C#N)c(N)[nH]c(=S)c2C#N)cc1 | -10.1% (inactive) |
| C/C(=N/NC(=O)c1ccncc1)c1ccc2c(c1)OCO2 | -22.1% (inactive) |
| CSc1ccccc1C(=O)NCc1ccc(C)cc1 | -15.6% (inactive) |
| Cc1ccc(C(=O)NC(=S)N(C)Cc2ccccc2)cc1 | 7.1% (active) |
| O=C(Cc1ccc(Cl)cc1)Nc1cccc(-c2nnc(-c3ccco3)o2)c1 | -13.4% (inactive) |
| COC(=O)C1=NN(C(=O)c2ccc(Cl)cc2)C(O)(c2ccccc2)C1 (stereo not given) | 76.9% (active) |
| O=C1NC(=O)/C(=C/c2cc3c(cc2Br)OCO3)S1 | -28.6% (inactive) |
| CC1(C)CC2(CCO1)C(Nc1ccccc1)=NC(=S)N2CC(N)=O (stereo not given) | -15.8% (inactive) |
| CC(NC(=O)CCNC(=O)c1ccco1)c1ccc(F)cc1 (stereo not given) | -12.9% (inactive) |
| CC(=O)C1=C(O)C(=O)N(c2cccnc2)C1c1ccc(Cl)cc1 (stereo not given) | -25.8% (inactive) |
| CC(=O)NC(CSC(CC(=O)c1ccco1)c1ccc(C)cc1)C(=O)O (stereo not given) | -4.9% (inactive) |
| O=C(O)CSc1nc2ccccc2nc1Cc1ccccc1F | 1.3% (active) |
| O=C(CN1CCCCCCC1)Nc1cccc(Cl)c1Cl | -20.9% (inactive) |
| CCc1ccc(OCC(=O)Nc2ncn[nH]2)cc1 | -16.1% (inactive) |
| Cc1ccc(C(C)NC(=S)NC2CCCCC2)cc1C (stereo not given) | 46.1% (active) |
| Cc1cc(=O)[nH]c(SCC(=O)NC2CCCCC2)n1 | -14.4% (inactive) |
| O=C(COc1ccc(Br)cc1Cl)NC(=S)N1CCc2ccccc21 | -14.2% (inactive) |

| Compound | activity change, less the hit threshold |
| --- | --- |
| CC(C)(C)NC(=O)C(=O)NNC(=O)c1ccccc1 | -9.7% (inactive) |
| CC(C)(C)C(=O)NC(=S)N1CCOCC1 | -8% (inactive) |
| Cc1c(Cl)cccc1NC(=S)N=Nc1c(O)n(CN2CCOCC2)c2ccccc12 | 4.9% (active) |
| CCCCCOc1ccc(C2C(C(C)=O)=C(C)Nc3ncnn32)cc1OC (stereo not given) | -11.7% (inactive) |
| Cc1[nH]c(=S)c(C#N)c(C)c1Cc1ccc(Cl)cc1Cl | -7.1% (inactive) |
| COc1ccc(C(=O)NNC(=O)C(=O)Nc2ccc(C)c(Cl)c2)cc1 | -0.2% (inactive) |
| NC(=O)[C@@H]1CCCN1Cc1nc(Cc2ccccc2Cl)no1 | -17.5% (inactive) |
| Clc1cccc(OCCCN2CCCC2)c1Cl | -9.5% (inactive) |
| CCn1c(O)c(N=NC(=S)NCC2CCCO2)c2ccccc21 (stereo not given) | -9.1% (inactive) |
| CCC1(C)Cc2c(sc3nc(SC)[nH]c(=S)c23)CO1 (stereo not given) | 101% (active) |
| CCCCCC(=O)NNC(=S)NC(=O)c1ccc([N+](=O)[O-])cc1 | -31.9% (inactive) |
| C/C(=N\NC(=O)CSc1nc2ccccc2o1)c1ccc(O)cc1 | -16.2% (inactive) |
| COc1ccc(CCN2C(=O)CSC2=S)cc1OC | -24% (inactive) |
| CCC(C)c1ccccc1NC(=O)C(C)NCCN(C)C (stereo not given) | -17.2% (inactive) |
| CCC1CCCCN1C(=S)NC(=O)c1cccc([N+](=O)[O-])c1 (stereo not given) | 24% (active) |
| COc1ccccc1C(=O)Nc1ccnn1C1CCN(C(=O)c2ccoc2C)CC1 | -12.1% (inactive) |
| Nn1c(SCC(=O)Nc2ccc(OC(F)F)cc2)nnc1-c1ccco1 | -14.7% (inactive) |
| CN1CCN(c2nnc(-c3cccs3)c3ccccc23)CC1 | -26.6% (inactive) |
| CCN(CC)C(=S)NC(=O)c1ccc(OC)c(Br)c1 | -11% (inactive) |
| N#Cc1c(-c2ccco2)c2c([nH]c1=S)CCCC2 | -16.2% (inactive) |
| O=C(NCCCN1CCCC1=O)c1ccc(OC(F)(F)F)cc1 | -19.5% (inactive) |
| Clc1ccc(Nc2ccc(Cl)nn2)cc1 | 7.4% (active) |
| O=C(COc1ccc(Cl)cc1Cl)NC(=S)Nc1ccccc1C(=O)O | -12.7% (inactive) |
| O=c1[nH]c2ccccc2nc1C(F)(F)C(F)F | -16.2% (inactive) |
| Cn1c(=O)c(-c2cc(=O)[nH][nH]2)c(O)c2ccccc21 | -13.7% (inactive) |
